The record followed here is PubChem BioAssay (NCATS).

For this assay, the target named is Cellular tumor antigen p53 (Homo sapiens) (UniProt P04637). The experiment in a line: Primary qHTS for small molecule compounds that upregulate eGFP-tagged delta133p53alpha (in N-terminal) cells. (AID 2060322). Also: nearly all actives have a fitted effect of over 75% in size.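 As to activation: series mostly up to about 56 µM; 0% = DMSO vehicle and 100% = reference activator.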 To be noted: NCI-H358 eGFP-delta133p53alpha fluorescence, 24 h; activation: active compounds read high. In short, it runs like this: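 NCI-H358 cells pre-induced 24 h with 10 ng/ml doxycycline to express N-terminal eGFP-delta133p53alpha, then dosed 24 h at 37C without doxycycline; fixed, Hoechst-stained, GFP intensity by laser scanning cytometry, normalized to DMSO (0%) and 57.5 uM 5-azacytidine (100%).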
Chain of Cellular tumor antigen p53 (Homo sapiens) (P04637 whole entry, looked up): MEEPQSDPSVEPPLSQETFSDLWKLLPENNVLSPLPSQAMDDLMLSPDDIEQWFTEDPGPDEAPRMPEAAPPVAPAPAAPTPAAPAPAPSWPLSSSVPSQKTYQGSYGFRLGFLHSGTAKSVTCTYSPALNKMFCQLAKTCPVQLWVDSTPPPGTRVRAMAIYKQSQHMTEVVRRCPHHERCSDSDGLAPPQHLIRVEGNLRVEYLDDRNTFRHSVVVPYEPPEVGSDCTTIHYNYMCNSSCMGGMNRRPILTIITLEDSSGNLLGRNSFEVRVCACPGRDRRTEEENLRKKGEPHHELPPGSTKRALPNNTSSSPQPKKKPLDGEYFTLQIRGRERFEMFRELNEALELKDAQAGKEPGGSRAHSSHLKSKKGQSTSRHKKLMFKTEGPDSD
A general note: qHTS replaces the single test concentration by a dilution series.

Where “and” joins values, the source holds several entries; their conditions need not be identical. Equal entries are not always repeated. Inconclusive results are not listed. Unmarked numbers belong to inactive results. Calls of active or inactive are those of the source. Calls follow the shape of the dose curve; as a rule, active = well fitted activation curve with a large enough effect; inconclusive = small, poorly fitted or top-dose-only effect; inactive = no such curve, though single readings can be large or run the other way.
Potency is read from the fitted curve at half-maximal effect.

As to `C[C@H](N)[C@H](O)c1cccc(O)c1`, the activation is -7.53%.
In the case of `CC(C(=O)O)c1ccc2c(c1)Cc1cccnc1O2` (centres undefined), the activation was -30.1%.
Still for that read-out and setting: then `CC(C)c1cc2c(cc1S(=O)(=O)O)[C@@]1(C)CCC[C@@](C)(C(=O)O)[C@@H]1CC2`, with -22%; and `CC(CN(C)C)C(C)(O)Cc1ccc(Cl)cc1` (centres undefined), with 21.8%.
As for `CCCCC1C(=O)N(c2ccccc2)N(c2ccc(O)cc2)C1=O` (centres undefined), the Potency was 4.37 µM (active).
For the molecule `CCCCCC(=O)O[C@]1(C(C)=O)CC[C@H]2[C@@H]3CCC4=CC(=O)CC[C@]4(C)[C@H]3CC[C@@]21C`, the activation was 23.2%.
In the case of `O=C(C=Cc1ccc(/C=C/C(=O)Nc2ccc(C3=NCCN3)cc2)cc1)Nc1ccc(C2=NCCN2)cc1`, the activation is -8.95%.
Still for that read-out and setting: then `Cc1cc2nc3c(=O)[nH]c(=O)nc-3n(C[C@H](O)[C@H](O)[C@H](O)CO)c2cc1C`, with -36.8%; and `COc1ccccc1OCC(O)COC(N)=O` (centres undefined), with -36.8% and 17.3%.
For the molecule `N#CC(=C(N)Sc1ccc(N)cc1)c1ccccc1C(F)(F)F`, the activation was 19.5%.
For `O=C(O)C(=O)Nc1cccc(C2=NN=N[N]2)c1`, the activation is 19.6%.
On the same count and under the same terms, for `CCCCCCCCCCCCCCC[C@H](O)[C@@H](N)CO` the value was 18.4%; for `Cc1c(Cl)cccc1Nc1ccccc1C(=O)O`, 8.47%; for `CC(=O)c1cc2ccccc2s1`, 6.21%.
In the case of `C/C(=N\O)[C@@H](C)NCC(C)(C)CN[C@H](C)/C(C)=N/O`, the activation is -12.6%.
The same measure, in the same setting: for `Nc1ccc(S(=O)(=O)Nc2ncccn2)cc1` the value was -6.74%; for `CO[C@H]1O[C@@H]2O[C@@]3(C)CC[C@@H]4[C@@H](C)CC[C@@H]([C@H]1C)[C@@]24OO3`, 20%; for `NS(=O)(=O)c1cc2c(cc1C(F)(F)F)NCNS2(=O)=O`, 6.21%.
Still for that read-out and setting: for `COc1cc(-c2ccc(=O)[nH]n2)ccc1OC(F)F` the value was 2.51%.
For `CC=C1NC(=O)[C@H]2CSSCCC=C[C@H](CC(=O)N[C@H](C(C)C)C(=O)N2)OC(=O)[C@H](C(C)C)NC1=O`, the activation is 27.9%.
On to `O=c1ccc2ccccc2o1`, for which the activation is 9.21%.
Same read-out and setting: for `Cl/C(=C\n1cncn1)c1ccc(Cl)cc1Cl` the value was -2.82%; for `Cc1nc2ccccc2n1Cc1ccc(Cl)cc1`, -11.7%.
The same measure, in the same setting: then `OCc1ccccc1O`, with -1.69%; and `O=C(O)Cc1ccc(CCNS(=O)(=O)c2ccc(Cl)cc2)cc1`, with -1.67%; and `CC(=O)Oc1cccc(C)c1`, with -28.8%.
The same measure, in the same setting: for `COc1c(N2C[C@@H]3CCCN[C@@H]3C2)c(F)cc2c(=O)c(C(=O)O)cn(C3CC3)c12` the value was 4.18%.
In the case of `CCN(CC)CCOC(=O)C(c1ccccc1)c1ccccc1`, the activation was -8.47%.
On the same count and under the same terms, for `Cc1ccc(C(=O)NCCCCCC(=O)Nc2ccccc2N)cc1` the value was 11.2%.
Take `NC1=N[C@@]2(c3cc(NC(=O)c4ccc(F)cn4)ccc3F)COC[C@@H]2CS1`: the activation is 87.4%.
The same measure, in the same setting: then `COc1ccc(OC(=O)N(CC(=O)O)Cc2ccc(OCCc3nc(-c4ccccc4)oc3C)cc2)cc1`, with -10.7%; and `O=C(NC1CCN(CCc2c[nH]c3ccccc23)CC1)c1ccccc1`, with 2.51%.
Same read-out and setting: then `CC(C)OC(=O)c1cc2c(OCC(O)CNC(C)(C)C)cccc2[nH]1` (centres undefined), with 20.9%; and `CCCCC1=NC2(CCCC2)C(=O)N1Cc1ccc(-c2ccccc2-c2nn[nH]n2)cc1`, with 6.69%; and `CCn1cc(C(=O)O)c(=O)c2cc(F)c(N3CCNCC3)nc21`, with -2.51% and 26.4%.
For `CCCCCOc1ccccc1/C(=C\SC)n1ccnc1`, the activation was -16.7%.
Consider `CC1=C(CO)C(=O)O[C@@H]([C@@H](C)[C@H]2CC[C@H]3[C@@H]4C[C@H]5O[C@]56[C@@H](O)C=CC(=O)[C@]6(C)[C@@H]4CC[C@]23C)C1`, for which the Potency was 3.85 µM (active).
Regarding `CCCCCCCC(=O)OCC(COC(=O)CCCCCCC)OC(=O)CCCCCCC`, the activation is -13.4%.
In the case of `CC(C)(Oc1ccc(Cl)cc1)C(=O)OCCCOC(=O)C(C)(C)Oc1ccc(Cl)cc1`, the activation is -6.69%.
Still for that read-out and setting: for `COc1ccnc2[nH]cc(C(=O)C(=O)N3CCN(C(=O)c4ccccc4)C[C@@H]3C)c12` the value was 3.59%; for `CCCC(CCC)(C(=O)OCC)C(=O)OCC`, -3.95%; for `C/C=C(/C(=C/C)c1ccc(O)cc1)c1ccc(O)cc1`, 15.1%.
Turning to `CC(=O)O[C@]1(C(C)=O)CC[C@H]2[C@@H]3C=C(C)C4=CC(=O)CC[C@]4(C)[C@@H]3CC[C@@]21C`, the activation is -16.9%.
Still for that read-out and setting: for `COc1ccc2cc1Oc1cc3c(cc1OC)CC[N+](C)(C)[C@H]3Cc1ccc(cc1)Oc1c(OC)c(OC)cc3c1[C@@H](C2)[N+](C)(C)CC3` the value was 13%.
`CC(C)N1[N]C(=C2C=c3cc(O)ccc3=N2)c2c(N)ncnc21`: the activation was 11.7%.
As to `C=CCN1C[C@H](C(=O)N(CCCN(C)C)C(=O)NCC)C[C@@H]2c3cccc4[nH]cc(c34)C[C@H]21`, the activation is -8.37%.
Same read-out and setting: then `O=C1CC2(CCCC2)CC(=O)N1`, with -7.34%.
Same read-out and setting: then `O=C(/C=C/c1ccc(O)c(O)c1)O[C@@H]1C[C@@](OC(=O)/C=C/c2ccc(O)c(O)c2)(C(=O)O)C[C@@H](O)[C@@H]1O`, with 11.9%; and `Cc1cc(C=c2sc3nc4ccccc4n3c2=O)c(C)n1-c1ccccc1`, with -10.2%.
The same measure, in the same setting: for `CC(C)CCCC(C)N` (centres undefined) the value was 0.565%; for `Cc1ccccc1C(C(=O)NC1CCCC1)N(C(=O)Cn1cnc2ccccc21)c1cccc(F)c1` (centres undefined), -4.95%; for `O=C(O)Cn1cnnn1`, -6.21%.
In the case of `O=C(N/N=C/c1ccccc1O)c1ccncc1`, the activation was -12.6%.
`Fc1ccc(C(c2ccc(F)cc2)N2CCNCC2)cc1`: the activation was -8.47%.
On the same count and under the same terms, for `C/C=C1\[C@H]2C=C(C)C[C@]1(N)c1ccc(=O)[nH]c1C2` the value was 5.08%; for `COC(=O)c1c(Cl)c(Cl)c(C(=O)OC)c(Cl)c1Cl`, -11.7%; for `O=C(NCCc1c[nH]c2ccccc12)c1cccnc1`, 10.9%.
Turning to `CCCCc1cc2ccccc2c(OCCN(C)C)n1`, the activation is -0.565%.
Same read-out and setting: then `C[C@H](CCC(=O)O)[C@H]1CC[C@H]2[C@@H]3[C@H](O)C[C@@H]4C[C@H](O)CC[C@]4(C)[C@@H]3CC[C@]12C`, with -19.5%; and `CC(N)CCCC(C)(C)O` (centres undefined), with -2.82%; and `CC(=O)C1=C(O)C=C2Oc3c(C(C)=O)c(O)c(C)c(O)c3C2(C)C1=O` (centres undefined), with 47.4%.
On the same count and under the same terms, then `N=C(N=C(N)N)N1CCOCC1`, with 1.67% and -4.92%.
For the molecule `C[C@H](NCc1ccc2c(c1)nc(NC(=O)c1ccc(-c3cn[nH]c3)s1)n2CCc1ccccc1)C(C)(C)C`, the Potency is 6.11 µM (active).
Consider `O=C(CN1CCN(Cc2ccc3c(c2)OCO3)CC1)N1c2ccccc2Sc2ccccc21`, for which the activation is 1.69%.
Same read-out and setting: then `CNS(=O)(=O)Cc1ccc2[nH]cc(CCN(C)C)c2c1`, with -6.69% and -7.27%.
Regarding `CO[C@@H]1C(N(C)C(=O)c2ccccc2)C[C@H]2O[C@]1(C)n1c3ccccc3c3c4c(c5c6ccccc6n2c5c31)C(=O)NC4=O` (some centres undefined), the Potency was 9.68 µM (active).
`OC(CCN1CCCC1)(c1ccccc1)C1CCCCC1` (centres undefined): the activation is 20.1%.
The same measure, in the same setting: for `C[C@@H]1CC=CC=CC=CC=C[C@@H](O[C@@H]2O[C@H](C)[C@@H](O)[C@H](N)[C@H]2O)C[C@@H]2O[C@](O)(C[C@@H](O)C[C@@H]3O[C@@H]3C=CC(=O)O1)C[C@H](O)[C@@H]2C(=O)O` the value was -2.86%.
The same measure, in the same setting: for `O=C1C(Cl)=C(N2CCOCC2)C(=O)N1c1ccc(Cl)c(Cl)c1` the value was -1%; for `CCCCCCCCCCCCCCCCCCN(C)C`, -22.6%.
`O=c1[nH]c(=O)c2ccccc2o1`: the activation was -12.6%.
In the case of `FC(F)(F)c1ccc(C=Cc2nc(COc3ccc(CCCCn4ccnn4)cc3)co2)cc1`, the Potency is 24.3 µM (active).
Consider `O=C1[C@H]2CCCC[C@H]2C(=O)N1CCCCN1CCN(c2nsc3ccccc23)CC1`, for which the activation is 10.7%.
On the same count and under the same terms, for `CC(=O)N[C@@H](Cc1ccc(O)cc1)C(=O)O` the value was 0.837%; for `CC(=O)Nc1ccc(CC(=O)O)cc1`, 6.21%; for `Cc1cc2c(OCC(CNC(C)(C)C)OC(=O)c3ccccc3)cccc2[nH]1` (centres undefined), 9.6%.
The same measure, in the same setting: for `CCN[C@@H]1C[C@H](N)[C@@H](OC2OC(CN)=CCC2N)[C@H](O)[C@H]1O[C@H]1OC[C@](C)(O)[C@H](NC)[C@H]1O` (some centres undefined) the value was 1.67%; for `O=C(O)c1ccccc1Nc1cccc(C(F)(F)F)c1`, -19.8%; for `CCCCCCCC/C=C/C(=O)O`, -2.82%.
The same measure, in the same setting: for `CC1(C)CCC[C@@]2(C)[C@@H]1CC[C@@]1(C)OC(=O)C[C@H]21` the value was -11.9%.
`CCC(=O)OCC(=O)[C@@]1(OC(=O)CC)[C@@H](C)C[C@@H]2[C@H]3CCC4=CC(=O)C=C[C@]4(C)[C@@]3(F)[C@@H](O)C[C@@]21C`: the activation is 3.16%.
On the same count and under the same terms, then `c1ccc2occc2c1`, with -5.08%.
Still for that read-out and setting: for `CC(=O)Nc1ccc(OCC(O)CNC(C)C)cc1` (centres undefined) the value was -14.2%.
As to `O=C(O)c1cc(=O)c2ccccc2o1`, the activation was 2.51%.
With `Nc1nc(NCc2ccccc2)c2[nH]cnc2n1`, the activation is 6.7%.
On the same count and under the same terms, for `O=C(Cn1ccnc1[N+](=O)[O-])NCCO` the value was -9.21%.
Same read-out and setting: then `CC=CC(=O)N(CC)c1ccccc1C`, with -8.73%; and `N=C(N)c1ccc(OCCCOc2ccc(C(=N)N)cc2)cc1`, with -15.9%.
On the same count and under the same terms, for `C[n+]1c2cc(N)ccc2cc2ccc(N)cc21` (tested in a mixture with another compound) the value was -29.9%.
